Screens from PubChem.
Rows were chosen to be rich in hits. Some 19% of all compounds tested hit in one or more screens of this group.
MCF10A rereplic: induces DNA re-replication in MCF 10a normal breast cells; Potency, µM (doses to about 46.1 µM), for the others: at the highest dose activity, positive = re-replication, usual class: activators; MCF 10A DNA re-replication, Hoechst nuclear intensity, 48 h; actives 2.9% (n = 350,000); further: potency means the concentration at half of the fitted maximal effect; % of control where 0% means no effect; nearly all actives have a fitted effect of over 50% in size
IL-1B inflam inh: inflammasome signaling inhibition, IL-1 beta readout | THP-1 LPS/ATP IL-1B secretion, AlphaLISA, 16 h; hits give low values | activity change, % at 57.5 µM | actives 4.7% (n = 360,000) | AID 743279; in the data active means activity change below about -50%; inconclusive means mostly about -30% to -49%; further: on the % scale 0 is the no-effect control and ±100 the full control effect
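Secreted IL-1B measured by AlphaLISA bead assay after 16 h compound exposure of THP-1 cells; compounds (final up to 57.5 uM) added 1 h before LPS (250 ng/mL) and ATP (1.25 mM) stimulation; lower signal means less secretion.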
Chronic BCR inh: blocks chronic active B-cell receptor signaling. actives 0.05% (n = 340,000). Potency, µM (highest dose often 46.1 µM), without a hit: at the highest dose activity change, negative = inhibition, hits mostly inhibitors. AID 493014. ABC-DLBCL IkBa-CBG/CBR reporter, luminescence ratio, 4 h; active means well fitted inhibition curve with a large enough effect in the signal ratio, with a control signal flat, not every such curve was filed as active; inconclusive means small, poorly fitted or top-dose-only effect, or effect the other way, or a change in a side signal; the % refers to the signal ratio;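 further: potency means the concentration at half of the fitted maximal effect; plate controls were basal doxycycline-induced cells for no effect and cells given 10 µM MG132 for full effect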
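Doxycycline induced both beetle luciferases in TMD8 lymphoma cells; IKK-driven degradation limits the IkappaBalpha-fused green signal, while red luminescence normalises for cell number and nonspecific effects. Compounds tested up to 46 uM, 4 hrs.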
DT40 TDP1 CPT: DT40-hTDP1 cell growth loss with CPT | chicken DT40 Tdp1-/-;hTDP1 cells + 20 nM CPT, ATP luminescence, 48 h | Potency, µM (top dose mostly 46.2 µM), for inactives: at the top dose activity change, negative = growth inhibition, actives largely listed as inhibitors | actives 12% (n = 420,000) | AID 686979; further: potency means the concentration at half of the fitted maximal effect; on the % scale 0 is the no-effect control and ±100 the full control effect; nearly all actives have a fitted effect of over 55% in size
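Cell growth measured by CellTiter-Glo luminescence after a minimum 48 h, 37 C compound exposure with 20 nM CPT in Tdp1-knockout DT40 cells stably expressing hTDP1, seeded 400/well; qHTS titration format.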
SW480 rerep: inducers of DNA re-replication in SW480 colon cancer cells; AID 624297; actives 1.8% (n = 340,000); SW480 DNA re-replication, Hoechst DNA content imaging, 48 h; Potency, µM (doses to about 46.1 µM), without a hit: at the top dose re-replication activation, usual class: activators; further: potency means the concentration at half of the fitted maximal effect; % of control where 0% means no effect; nearly all actives have a fitted effect of over 55% in size
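Cells (250 per well) received 23 nL compound or DMSO by pin tool and were kept 48 hr at 37 C, 5% CO2. Nuclei were then stained with Hoechst for 40 min and scanned for DNA content.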
DT40 TDP1 no CPT: qHTS for Inhibitors of human tyrosyl-DNA phosphodiesterase 1 (TDP1): qHTS in cells in absence of CPT | DT40 Tdp1-/- hTDP1 cells, no CPT, ATP luminescence, 48 h | Potency, µM (doses to about 46.2 µM), without a hit: top-dose activity change, negative = growth inhibition, most hits filed as inhibitors | actives 15% (n = 420,000); further: potency means the concentration at half of the fitted maximal effect; on the % scale 0 is the no-effect control and ±100 the full control effect; nearly all actives have a fitted effect of over 55% in size
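Camptothecin absent (DMSO only). Human TDP1-complemented DT40 knockout cells, 400 cells/well, 37 °C for minimum 48 hr; ATP measured via CellTiter-Glo, 30 min dark incubation, luminescence.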
* hit, by the source's call; u = inconclusive; x = no result given; [ ] = dose if it differs, or a comment. Unless noted, the call rests on the fitted dose curve; in most records, active means well fitted curve in the direction sought with a large enough effect; inconclusive means small, poorly fitted or top-dose-only effect, or another doubt; inactive means no such curve, though single readings can be large; an effect the other way counts as inactive or inconclusive.

SMILES	MCF10A rereplic	IL-1B inflam inh	Chronic BCR inh	DT40 TDP1 CPT	SW480 rerep	DT40 TDP1 no CPT
CCCNS(=O)(=O)c1cc(CN2C(=O)c3cccnc3C2=O)ccc1OC	-5%	0	u	0%	5%	4%
Cc1noc(C)c1-c1nccc(-n2ccnc2)n1	x	x	x	4%	x	-3%
COc1ccc(NC(=O)c2ccc3c(c2)OCO3)cc1Cl	-7%	-19	u	-18%	1%[9.22 µM]	-28%
COc1cc(/C=C2\SC(N)=NC2=O)ccc1O	u	-83*	u	12µM*	26%	4.6µM*
CCCSc1nsc(NC(=O)C(c2ccccc2)c2ccccc2)n1	u	-9	u	18µM*	u	29µM*
C=CC(C)(C)c1[nH]cnc1/C=C1\NC(=O)C(C(C)C)NC1=O (stereo not drawn)	u	30	-5%	12µM*	u	16µM*
CCCCCCC1/C(=N\NC(=O)c2ccccc2)CCC1C(=O)OC (stereo not drawn)	3%	-12	u	u	1%	0%
N#Cc1nc(N2CCCC2)nc(N(c2ccccc2)c2ccccc2)n1	x	x	x	9%	x	-20%
Cc1ccc(N2CCN(C(=O)Nc3cn(CC(C)C)c(=O)c4ccccc34)CC2)c(C)c1	x	x	x	10µM*	x	10µM*
c1ccc(Nc2ccnc(Nc3ccccc3)n2)cc1	u	x	-18%	u	u	21µM*
Cc1ccc(C)c(OCc2cc(C(=O)N3CCN(C4CCCCC4)CC3)no2)c1	x	-11	x	u	x	u
Cc1nc(/N=C(\N)NC(=O)c2ccccc2)nc2ccccc12	1%	-11	u	29µM*	-2%	u
N=c1n(Cc2ccccc2)c2ccccc2n1CC(O)c1ccco1 (stereo not drawn)	u	-22	-1%	21µM*	-2%	23µM*
OCC1(Cc2ccccc2F)CCCN(Cc2c(F)ccc(F)c2F)C1 (stereo not drawn)	u	u	9%	4%	9%	-24%
Cc1ccc(C(=O)N2CCc3cc(CNS(=O)(=O)c4cccs4)ccc32)cc1	x	x	x	15µM*	x	18µM*
CCN1Cc2cc(OC)ccc2-c2ccccc2S1(=O)=O	-5%	-6	-5%	-10%	-2%	-20%
CC(=O)NC(=C(Cl)Cl)S(=O)(=O)c1ccccc1	13µM*	-100*	u	12µM*	12µM*	8.2µM*
CC1=NN(C(N)=S)C(=O)C1N=Nc1cccc(Cl)c1C (stereo not drawn)	9%	13	u	13µM*	2%	8.2µM*
COc1ccc(CNS(=O)(=O)c2ccc(F)c(C(=O)Nc3c(C)cc(C)cc3C)c2)cc1	x	x	0%	-16%	x	-28%
Cc1ccc(C(C#N)c2ccc3c(C(F)(F)F)cc(C(F)(F)F)nc3n2)cc1 (stereo not drawn)	9%	u	-2%	26µM*	-9%	18µM*
O=C(Nc1ccccc1)c1ccc(Br)c(S(=O)(=O)Nc2ccccn2)c1	1%	0	u	6%	-3%	3%
CCOc1[nH]n(-c2ccccc2)c(=O)c1C=Nc1ccccc1	23µM*	16	13%	6.5µM*	u	5.8µM*
CCc1ccc(NC(=O)c2ccc3[nH]c(C)c(C)c3c2)cc1	x	x	x	-12%	x	-12%
C/C(=N/NC(=O)c1ccc(C)s1)c1cccc(NC(=O)COc2ccc(Cl)cc2Cl)c1	9.2µM*	0	u	u	u	u
CN(C)C(=O)N1CCC(C(=O)NCc2cccs2)CC1	-12%	8	0%	-12%	-11%	5%
SMILES	MCF10A rereplic	IL-1B inflam inh	Chronic BCR inh	DT40 TDP1 CPT	SW480 rerep	DT40 TDP1 no CPT
COc1cc2c(cc1OC)CN(C(=O)c1ccc(OC)c([N+](=O)[O-])c1)CC2	-5%	-2	-15%	-17%	-10%	u
CCOc1ccc(CCNc2cc(C)nc3ncnn23)cc1OCC	0%	65	0%	21µM*	-8%	15µM*
COc1cccc(NC(=O)CN2CCN(S(=O)(=O)c3ccc(C(C)C)cc3)CC2)c1	2%	-9	-15%	u	8%	u
COc1ccc(OC)c(NC(=O)Cn2c(C)nc3ccccc3c2=O)c1	1%	29	u	7%	-70%	-26%
Cc1ccc(S(=O)(=O)CCC(=O)Oc2ccc(-c3nnco3)cc2)cc1	-18%	16	u	-26%	-97%	-4%
Cc1ccc(NC(=O)C(c2ccccc2)c2ccccc2)c(O)c1	5%	-56*	-1%	1%	-32%	7%
Cc1ccc2c(CN3CCC(C(N)=O)CC3)cc(=O)oc2c1C	0%	-5	0%	15%	-10%	-30%
CCC1(C)Cc2ccccc2-c2nc3n(c(=O)c21)CCS3 (stereo not drawn)	30%	-12	2%	u	-6%	8.2µM*
CCOc1ccc(N2C(=O)CC(Sc3nc(CC(C)C)ccc3C#N)C2=O)cc1 (stereo not drawn)	u	-1	u	23µM*	5.8µM*	u
C=CCn1c(SCc2c(C)noc2C)nc2ccccc2c1=O	7.3µM*	40	u	0.56µM*	0.65µM*	0.79µM*
COc1ccc(C(=O)Nc2cccc(-c3ccc4nncn4n3)c2)cc1	-8%	21	-6%	15µM*	1%	15µM*
CC(C)c1cc(C(=O)OCC(=O)NC(=O)NCc2ccco2)c(O)c(C(C)C)c1	16µM*	-86*	u	u	8%	u
O=C(/C=C/N1CCOCC1)c1ccc(-c2ccccc2)cc1	9%	-1	2%	u	15µM*	21µM*
